Records with an inconclusive call do not appear. Calls of active or inactive are those of the source. The call rests on the fitted dose curve; in most records, active means well fitted inhibition curve with a large enough effect; inconclusive means small, poorly fitted or top-dose-only effect; inactive means flat fitted curve, though single readings scatter.
Legend:
Assay in all cases: qHTS profiling for inhibitors of Plasmodium falciparum proliferation (AID 504749); further: nearly all actives have a fitted effect of over 60% in size
Details in all cases: P. falciparum in erythrocytes, SYBR Green DNA, 72 h; series mostly up to 28.7 µM
DIV30 = test system: DIV30
Summary of the method: (§1)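 P. falciparum-infected erythrocytes (0.3% parasitemia, 2.5% hematocrit final) were exposed to compounds for 72 h at 37 C in 5% CO2, then lysed with SYBR Green buffer overnight at room temperature; parasite DNA fluorescence was normalized to artemisinin and DMSO controls.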

Dd2 = test system: Dd2
Summary of the method: as §1

ECU = test system: ECU
Summary of the method: as §1

FAB9 = test system: FAB9
Summary of the method: as §1

GB4 = test system: GB4
Summary of the method: as §1

HB3 = test system: HB3
Summary of the method: as §1

ICS = test system: ICS
Summary of the method: as §1

JCK = test system: JCK
Summary of the method: as §1

N140 = test system: N140
Summary of the method: as §1

P93_24 = test system: P93_24
Summary of the method: as §1

P94_40 = test system: P94_40
Summary of the method: as §1

PAD = test system: PAD
Summary of the method: as §1

PC15 = test system: PC15
Summary of the method: as §1

PC26 = test system: PC26
Summary of the method: as §1

PC49 = test system: PC49
Summary of the method: as §1

SC27B = test system: SC27B
Summary of the method: as §1

TAB109 = test system: TAB109
Summary of the method: as §1

TAB113 = test system: TAB113
Summary of the method: as §1

TAB165 = test system: TAB165
Summary of the method: as §1

W2 = test system: W2
Summary of the method: as §1

Measured: Potency

OB(O)O
inactive: all assays above

CCOC(=O)c1cc(-c2ccccc2)nc2ccc(C)cc12
not listed: TAB109 | TAB113
inactive: all other assays above

FC(F)(F)C(F)(F)C(F)(F)C(F)(F)C(F)(F)C(F)(F)F
inactive: all assays above

CCCOC(=O)c1ccccc1O
not listed: TAB109 | W2
inactive: all other assays above

C[C@H](CCC(=O)O)[C@H]1CC[C@H]2[C@@H]3CC[C@@H]4C[C@H](O)CC[C@]4(C)[C@H]3C[C@H](O)[C@]12C
inactive: all assays above

CCCCCCCCCCCCCC(=O)OCC(COP(=O)([O-])OCC[N+](C)(C)C)OC(=O)CCCCCCCCCCCCC (configuration not stated)
inactive: all assays above

O=C(O)COc1ccc(CCNS(=O)(=O)c2ccccc2)s1
inactive: all assays above

FCOC(C(F)(F)F)C(F)(F)F
inactive: all assays above

Cc1ccc(S(=O)(=O)NCl)cc1
inactive: all assays above

CC(=O)Oc1cccc(C(=O)O)c1OC(C)=O
not listed: TAB109
inactive: all other assays above

Cc1ncc(C[n+]2csc(CCOP(=O)(O)OP(=O)(O)O)c2C)c(N)n1
inactive: all assays above

CC1CC(OC(=O)C(O)c2ccccc2)CC(C)(C)C1 (configuration not stated)
inactive: all assays above

CC(C)Cc1ccc([C@@H](C)C(=O)NS(C)(=O)=O)cc1
not listed: TAB109
inactive: all other assays above

CNC(=O)c1c(I)c(C(=O)NCC(=O)Nc2c(I)c(C(=O)O)c(I)c(C(=O)NCCO)c2I)c(I)c(N(C)C(C)=O)c1I
not listed: TAB109
inactive: all other assays above

CC(C)c1nc(N(C)S(C)(=O)=O)nc(-c2ccc(F)cc2)c1/C=C/C(O)CC(O)CC(=O)O (configuration not stated)
inactive: all assays above

CO/N=C(\C(=O)N[C@@H]1C(=O)N2C(C(=O)[O-])=C(C[n+]3cccc4c3CCC4)CS[C@H]12)c1csc(N)n1
not listed: TAB113
inactive: all other assays above

CC(C)O
inactive: all assays above

Cc1cccc(Nc2ncccc2C(=O)O)c1C
not listed: TAB109 | TAB113
inactive: all other assays above

COc1ccc(/C=N/NC(=O)c2ccncc2)c(C(=O)O)c1OC
not listed: TAB109
inactive: all other assays above

COc1ccc(C(=O)c2ccc(C)cc2)c(O)c1
inactive: all assays above

OCC1(CO)COC(C(Cl)(Cl)Cl)OC1
not listed: TAB109
inactive: all other assays above

CN1c2c(nc(N)[nH]c2=O)NCC1CNc1ccc(C(=O)NC(CCC(=O)O)C(=O)O)cc1 (configuration not stated)
not listed: TAB113
inactive: all other assays above

OCCCNc1ccccc1
inactive: all assays above

CCC(O)c1ccccc1 (configuration not stated)
inactive: all assays above

Cc1ccc(C(C)(C)c2ccc(C)cc2)cc1
inactive: all assays above

Cc1cc(-c2ccc(N=Nc3ccc4c(S(=O)(=O)O)cc(S(=O)(=O)O)c(N)c4c3O)c(C)c2)ccc1N=Nc1ccc2c(S(=O)(=O)O)cc(S(=O)(=O)O)c(N)c2c1O
inactive: all assays above

c1ccc2ccccc2c1
inactive: all assays above
